From PubChem BioAssay
Unmarked numbers belong to inactive results. How the calls were made is not given here.

These compounds were tested against Pantothenate synthetase (Mycobacterium tuberculosis (strain ATCC 25618 / H37Rv)) (UniProt P9WIL5) (assay: Recombinant Mtb pantothenate synthetase (PanC) inhibitors, coupled enzyme, confirmatory (AID 375;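 further: 0% = full reaction with vehicle and 100% = no enzyme background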)). Conditions: coupled enzyme assay; at 10 µM, stronger effect = higher value.
Pantothenate synthetase (Mycobacterium tuberculosis (strain ATCC 25618 / H37Rv)), sequence (P9WIL5 whole entry, looked up): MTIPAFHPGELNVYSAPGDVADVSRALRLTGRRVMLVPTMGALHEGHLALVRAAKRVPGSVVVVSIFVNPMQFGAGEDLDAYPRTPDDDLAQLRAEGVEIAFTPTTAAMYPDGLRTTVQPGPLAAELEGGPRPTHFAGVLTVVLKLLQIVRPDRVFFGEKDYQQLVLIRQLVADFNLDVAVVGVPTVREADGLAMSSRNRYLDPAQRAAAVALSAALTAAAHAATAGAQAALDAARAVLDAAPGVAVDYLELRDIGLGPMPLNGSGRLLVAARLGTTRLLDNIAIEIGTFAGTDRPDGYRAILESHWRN

| SMILES | inhibition |
| --- | --- |
| Cc1cccc(N2C(=O)CC(N3CCN(C(=O)c4ccccc4)CC3)C2=O)c1 (stereo not given) | 5% |
| COC(=O)CN1C(=O)C(O)(CC(=O)c2ccc(C)cc2)c2cc(Br)ccc21 (stereo not given) | 2% |
| CCOC(=O)c1cc(-c2nnc(-c3ccc(Oc4ccccc4)cc3)o2)c(C)nc1C | 0% |
| COc1ccc(-c2noc(CCCOc3ccccc3)n2)cc1OC | 7% |
| Cc1ccc(/C(O)=C2/C(=O)C(=O)N(Cc3ccco3)C2c2cccs2)cc1 (stereo not given) | 0% |
